High-throughput results deposited in PubChem by National Center for Advancing Translational Sciences (NCATS).
PI5P4K alpha inh = PI5P4K alpha (human) kinase inhibition | P48426 | PI5P4Kalpha enzyme, ADP-Glo luminescence, 60 min; hits give low values | max response, % | 330,000 compounds, 1.2% hits; active = max response of -50% or lower; inconclusive = between -30% and -50%; inactive = -30% or higher; note: value at the top dose of about 77 µM; % is set by controls: 0 for no effect and ±100 for the full control effect
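Controls without substrate or without enzyme flank wells where PI5P4Kalpha converts substrate using 5 microM ATP (final). Incubation lasts 60 minutes at room temperature; ADP formed is read by ADP-Glo luminescence.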
G9a block = G9a (human) methyltransferase inhibition | Q96KQ7 | G9a H3K9 monomethylation, AlphaScreen, 2 h | 350,000 compounds, 8.8% hits | Potency, µM (highest dose often 102 µM), inactives show top-dose activity, negative = inhibition, usual class: inhibitors; note: potency is the fitted concentration of half-maximal effect; % is set by controls: 0 for no effect and ±100 for the full control effect; nearly all actives have a fitted effect of over 75% in size
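AlphaScreen read-out: biotin-H3K9 peptide (500 nM) methylation by 20 nM enzyme with 20 uM SAM, 2 h at room temperature after 15 min compound preincubation; anti-monomethyl H3K9 antibody plus donor/acceptor beads, 10 min dark.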
HP1b chromo inh = HP1-beta chromodomain-methylated histone interaction inhibition | P83916 | AlphaScreen HP1-beta / biotin-H3K9me3 peptide binding | Potency, µM (top dose mostly 114 µM), for the others: at the top dose activity change, negative = inhibition, actives largely listed as inhibitors | 390,000 compounds, 0.56% hits | AID 540317; note: potency is the fitted concentration of half-maximal effect; nearly all actives have a fitted effect of over 70% in size
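HP1-beta protein (50 nM final) preincubated 30 min at room temperature with biotinylated H3(1-18)K9me3 peptide (50 nM) in PBS pH 7.4, 0.01% Tween-20, then compound added for 30 min. AlphaScreen streptavidin donor/nickel chelate acceptor beads (10 ug/mL final), 30 min dark, luminescence read.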
BAZ2B block = blocks human BAZ2B | Potency, µM (series often up to 114 µM), for the others: top-dose activity change, negative = inhibition, most hits filed as inhibitors | Q9UIF8 | AID 504333 | AlphaScreen BAZ2B-H3K14Ac peptide displacement | 360,000 compounds, 4.4% hits; note: potency is the fitted concentration of half-maximal effect; % is set by controls: 0 for no effect and ±100 for the full control effect; nearly all actives have a fitted effect of over 60% in size
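BAZ2B (50 nM) with biotin-H3(5-23)K14Ac peptide (50 nM) in PBS pH 7.4, 0.01% Tween-20, preformed 30 min, then compound 30 min at room temperature; top concentration 110uM. AlphaScreen streptavidin donor/nickel chelate acceptor beads (10 ug/mL final), 20 min dark, signal read.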
JMJD2A Tudor inh = JMJD2A Tudor domain (human) inhibition; O75164; AlphaScreen JMJD2A-Tudor / H3K4me3 peptide binding; Potency, µM (titrated, usually from 114 µM), for the others: at the highest dose activity change, negative = inhibition, usual class: inhibitors; 390,000 compounds, 4.4% hits; AID 504339; note: potency is the fitted concentration of half-maximal effect; % is set by controls: 0 for no effect and ±100 for the full control effect; nearly all actives have a fitted effect of over 50% in size
Target sequence (O75164 whole entry, looked up, the tested form may be a part): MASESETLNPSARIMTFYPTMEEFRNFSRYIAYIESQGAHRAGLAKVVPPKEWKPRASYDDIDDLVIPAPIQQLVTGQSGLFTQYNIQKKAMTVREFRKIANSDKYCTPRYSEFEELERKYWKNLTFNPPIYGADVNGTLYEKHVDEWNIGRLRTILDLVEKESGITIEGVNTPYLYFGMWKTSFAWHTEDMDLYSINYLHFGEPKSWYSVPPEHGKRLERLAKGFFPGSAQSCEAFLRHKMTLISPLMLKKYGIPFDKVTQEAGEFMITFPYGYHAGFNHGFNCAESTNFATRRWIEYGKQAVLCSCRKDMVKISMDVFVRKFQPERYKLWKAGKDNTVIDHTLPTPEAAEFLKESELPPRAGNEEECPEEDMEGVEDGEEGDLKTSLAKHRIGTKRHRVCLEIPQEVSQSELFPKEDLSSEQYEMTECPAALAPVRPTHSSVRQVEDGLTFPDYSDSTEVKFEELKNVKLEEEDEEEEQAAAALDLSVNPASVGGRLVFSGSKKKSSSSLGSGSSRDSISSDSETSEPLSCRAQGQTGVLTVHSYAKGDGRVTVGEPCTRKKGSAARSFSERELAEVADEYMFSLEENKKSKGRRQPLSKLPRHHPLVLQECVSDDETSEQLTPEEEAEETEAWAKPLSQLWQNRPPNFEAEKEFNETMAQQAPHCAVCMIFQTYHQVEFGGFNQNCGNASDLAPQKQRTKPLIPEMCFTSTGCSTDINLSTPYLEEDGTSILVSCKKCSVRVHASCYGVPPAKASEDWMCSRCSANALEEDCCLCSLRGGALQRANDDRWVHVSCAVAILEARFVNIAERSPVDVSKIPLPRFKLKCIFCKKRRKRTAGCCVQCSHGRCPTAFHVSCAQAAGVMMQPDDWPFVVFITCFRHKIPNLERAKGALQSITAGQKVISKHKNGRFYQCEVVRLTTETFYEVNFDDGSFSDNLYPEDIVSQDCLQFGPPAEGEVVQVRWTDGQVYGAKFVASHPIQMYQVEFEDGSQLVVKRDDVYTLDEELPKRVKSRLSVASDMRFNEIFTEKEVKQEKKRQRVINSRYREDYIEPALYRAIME
PLK1 PBD block = blocks phosphopeptide binding to human PLK1 polo-box domain. Plk1 PBD binding of FITC phosphopeptide, fluorescence polarization. 360,000 compounds, 2.8% hits. P53350. Potency, µM, for the others: max response, negative = inhibition, most hits filed as inhibitors; note: potency is the fitted concentration of half-maximal effect; series mostly up to about 57 µM; % is set by controls: 0 for no effect and ±100 for the full control effect; nearly all actives have a fitted effect of over 65% in size
Starred values were filed as active, the others as inactive; ? = inconclusive; nt = not tested or not shown; [ ] = dose if it differs, or a comment. Shown are actives, neighbours in structure and some others; about 12% of the full set was active somewhere. Unless noted, calls come from the whole dose curve; as a rule, active = well fitted curve in the direction sought with a large enough effect; inconclusive = small, poorly fitted or top-dose-only effect, or another doubt; inactive = no such curve, though single readings can be large; an effect the other way counts as inactive or inconclusive.

SMILES	PI5P4K alpha inh	G9a block	HP1b chromo inh	BAZ2B block	JMJD2A Tudor inh	PLK1 PBD block
O=C(Nc1cc(Cl)ccc1F)c1ccc(-n2cncn2)c([N+](=O)[O-])c1	-4	56µM*	8%	-6%	-27%	-8%
COc1ccc(N2CCN(C(=O)CN(Cc3ccccc3)S(C)(=O)=O)CC2)cc1	nt	50µM*	11%	-28%	-21%	-7%
CC(C)(C)NC(=O)C(c1cccs1)N(Cc1ccc(F)cc1)C(=O)c1csnn1 (stereo unspecified)	-4	nt	-3%	-1%	?	27µM*
Cc1ccc2nc3c(c(Nc4ccc(C)c(C)c4)c2c1)CCC3	nt	-45%[59 µM]	2%	32µM*	?	nt
Cc1nn(-c2ccccc2)c(C)c1S(=O)(=O)O	-4	45µM*	22%	?	-18%	-4%
C/C(=N/NS(=O)(=O)c1ccc(C)cc1)c1c[nH]c2ccccc12	6	25µM*	30%	-17%	-18%	4%
CCn1c(CCCc2ccc(OC)c(C)c2)n[nH]c1=S	-9	nt	38%	-11%	?	1%
Cc1ccc(-n2c3c(cc(C(=O)Nc4ccccc4C(N)=O)c2=O)C(=O)CC(C)(C)C3)cc1	nt	-6%[59 µM]	36%	5%	5%	nt
Cc1c(Cc2ccccc2)sc(/N=C/c2c(O)ccc3ccccc23)c1C(N)=O	?	3.2µM*	?	?	?	?
CC(C)c1ccc(-c2csc(NC(=O)c3cccs3)c2C(=O)O)cc1	?	-38%	63%	0%	-28%	34µM*
Cc1cc2n(n1)CCCN2C(=O)Nc1ccccc1F	nt	-6%[59 µM]	15%	0%[57.1 µM]	-3%	nt
CCOc1ccc(-c2cc3c(=O)n(CC(=O)NCc4ccccc4)ccn3n2)cc1	nt	-2%[59 µM]	20%	-13%	?	nt
COC1=C/C(=C/c2c(O)c(C#N)c3ccccn23)C=CC1=O	-18	?	?	50µM*	22µM*	-18%
CCOc1ccc(N2C(=O)c3[nH]nc(-c4ccc(OC)cc4)c3C2c2cccs2)cc1 (stereo unspecified)	nt	12%[59 µM]	14%	-33%	-27%	nt
CC1CC(O)CC(C)(C)C1 (stereo unspecified)	nt	0%[12.7 µM]	nt	nt	nt	nt
CCc1cccc(NC(=O)C(Cc2ccccc2)n2cccc2)c1 (stereo unspecified)	nt	13%[59 µM]	19%	10%	3%	nt
O=C(O)c1csc(-c2ccc(Cl)cc2)n1	-3	56µM*	-2%	?	-21%	-15%
O=S(=O)(Nc1cccc2ccccc12)c1ccccc1F	-4	23%	-8%	3%	-3%	-3%
O=C(NCc1ccccn1)c1ccc(OC2CCN(Cc3cccs3)CC2)cc1	-2	11%	17%[57 µM]	-17%	-12%	-2%
O=C(Nc1ccc(Cl)cc1)C1CCC(CNS(=O)(=O)c2ccc(Br)s2)CC1 (stereo unspecified)	nt	-3%[59 µM]	29%	2%	6%	nt
COC(=O)CCC(=O)Nc1ccccc1C(=O)Nc1ccccc1	2	21%[59 µM]	21%	-2%	0%	1%
COc1cccc(C2/C(=C(\O)c3ccc4c(c3)OCCO4)C(=O)C(=O)N2CC2CCCO2)c1 (stereo unspecified)	6	?	6%	-29%	22µM*	0%
COc1ccc(-c2cc(C(F)(F)F)nc(SCC(=O)Nc3sc4c(c3C#N)CCC4)n2)cc1	nt	11µM*	-25%	9%	-29%	?
CC(C)(C)C1CCc2c(sc(N)c2C(N)=O)C1 (stereo unspecified)	?	4µM*	13%	-20%	-27%	?
COCCn1c(-c2ccccc2)cnc1SCC(=O)Nc1cccc2ccccc12	16	32µM*	?	45µM*	50µM*	1%
COc1ccc(N(CC(=O)NC2CCCC2)C(=O)Cn2nnc(-c3ccc(F)cc3)n2)cc1	-1	-4%	-2%	-3%	-5%	-11%
COn1c2c(c3c4no[n+]([O-])c4ccc31)CCCC2	nt	-16%	11%	-28%	-15%	0%
Cc1ccc(Sc2c(C)nn(C(=O)c3ccc(Cl)cc3)c2C)cc1	nt	108%[59 µM]	217%	242%	167%	nt
